HP1b chromo inh: blocks HP1-beta chromodomain binding to methylated histone tails; 390,000 compounds, 0.56% hits; Potency, µM (titrated, usually from 114 µM), most hits filed as inhibitors; AlphaScreen HP1-beta / biotin-H3K9me3 peptide binding; P83916; also: nearly all actives have a fitted effect of over 70% in size
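HP1-beta protein (50 nM final) preincubated 30 min at room temperature with biotinylated H3(1-18)K9me3 peptide (50 nM) in PBS pH 7.4, 0.01% Tween-20, then compound added for 30 min. AlphaScreen streptavidin donor/nickel chelate acceptor beads (10 ug/mL final), 30 min dark, luminescence read.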
Sfp inh: blocks B. subtilis Sfp PPTase activity. Q9F4F7. Biochemical Sfp PPTase activity, qHTS. Potency, µM, actives largely listed as inhibitors. 310,000 compounds, 3.5% hits. AID 1490;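 also: the enzyme is Sfp with the accession as filed and its product quenches rhodamine fluorescence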
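Buffer: 50 mM Hepes-Na pH 7.6, 10 mM MgCl2, 0.01% Nonidet P-40, 0.01% BSA. Enzyme 15 nM, pre-exposed to compound 15 min; substrates then added and fluorescence change tracked over 30 min.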
G9a inh: inhibitors of human histone lysine methyltransferase G9a. Q96KQ7. G9a H3K9 monomethylation, AlphaScreen, 2 h. Potency, µM (doses to about 102 µM), actives largely listed as inhibitors. 350,000 compounds, 8.8% hits; also: nearly all actives have a fitted effect of over 75% in size
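Enzyme 20 nM + cpd, 15 min RT; add b-H3K9 pep 500 nM / SAM 20 uM; 2 h RT; anti-H3K9me1 Ab 0.5 ug/mL + SA donor / anti-rabbit acceptor beads 20 ug/mL each, 10 min; AlphaScreen read.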
BAZ2B inh: BAZ2B (human) inhibition; Q9UIF8; AlphaScreen BAZ2B-H3K14Ac peptide displacement; Potency, µM (titrated, usually from 114 µM), usual class: inhibitors; 360,000 compounds, 4.4% hits; also: nearly all actives have a fitted effect of over 60% in size
Target sequence (Q9UIF8 whole entry, looked up): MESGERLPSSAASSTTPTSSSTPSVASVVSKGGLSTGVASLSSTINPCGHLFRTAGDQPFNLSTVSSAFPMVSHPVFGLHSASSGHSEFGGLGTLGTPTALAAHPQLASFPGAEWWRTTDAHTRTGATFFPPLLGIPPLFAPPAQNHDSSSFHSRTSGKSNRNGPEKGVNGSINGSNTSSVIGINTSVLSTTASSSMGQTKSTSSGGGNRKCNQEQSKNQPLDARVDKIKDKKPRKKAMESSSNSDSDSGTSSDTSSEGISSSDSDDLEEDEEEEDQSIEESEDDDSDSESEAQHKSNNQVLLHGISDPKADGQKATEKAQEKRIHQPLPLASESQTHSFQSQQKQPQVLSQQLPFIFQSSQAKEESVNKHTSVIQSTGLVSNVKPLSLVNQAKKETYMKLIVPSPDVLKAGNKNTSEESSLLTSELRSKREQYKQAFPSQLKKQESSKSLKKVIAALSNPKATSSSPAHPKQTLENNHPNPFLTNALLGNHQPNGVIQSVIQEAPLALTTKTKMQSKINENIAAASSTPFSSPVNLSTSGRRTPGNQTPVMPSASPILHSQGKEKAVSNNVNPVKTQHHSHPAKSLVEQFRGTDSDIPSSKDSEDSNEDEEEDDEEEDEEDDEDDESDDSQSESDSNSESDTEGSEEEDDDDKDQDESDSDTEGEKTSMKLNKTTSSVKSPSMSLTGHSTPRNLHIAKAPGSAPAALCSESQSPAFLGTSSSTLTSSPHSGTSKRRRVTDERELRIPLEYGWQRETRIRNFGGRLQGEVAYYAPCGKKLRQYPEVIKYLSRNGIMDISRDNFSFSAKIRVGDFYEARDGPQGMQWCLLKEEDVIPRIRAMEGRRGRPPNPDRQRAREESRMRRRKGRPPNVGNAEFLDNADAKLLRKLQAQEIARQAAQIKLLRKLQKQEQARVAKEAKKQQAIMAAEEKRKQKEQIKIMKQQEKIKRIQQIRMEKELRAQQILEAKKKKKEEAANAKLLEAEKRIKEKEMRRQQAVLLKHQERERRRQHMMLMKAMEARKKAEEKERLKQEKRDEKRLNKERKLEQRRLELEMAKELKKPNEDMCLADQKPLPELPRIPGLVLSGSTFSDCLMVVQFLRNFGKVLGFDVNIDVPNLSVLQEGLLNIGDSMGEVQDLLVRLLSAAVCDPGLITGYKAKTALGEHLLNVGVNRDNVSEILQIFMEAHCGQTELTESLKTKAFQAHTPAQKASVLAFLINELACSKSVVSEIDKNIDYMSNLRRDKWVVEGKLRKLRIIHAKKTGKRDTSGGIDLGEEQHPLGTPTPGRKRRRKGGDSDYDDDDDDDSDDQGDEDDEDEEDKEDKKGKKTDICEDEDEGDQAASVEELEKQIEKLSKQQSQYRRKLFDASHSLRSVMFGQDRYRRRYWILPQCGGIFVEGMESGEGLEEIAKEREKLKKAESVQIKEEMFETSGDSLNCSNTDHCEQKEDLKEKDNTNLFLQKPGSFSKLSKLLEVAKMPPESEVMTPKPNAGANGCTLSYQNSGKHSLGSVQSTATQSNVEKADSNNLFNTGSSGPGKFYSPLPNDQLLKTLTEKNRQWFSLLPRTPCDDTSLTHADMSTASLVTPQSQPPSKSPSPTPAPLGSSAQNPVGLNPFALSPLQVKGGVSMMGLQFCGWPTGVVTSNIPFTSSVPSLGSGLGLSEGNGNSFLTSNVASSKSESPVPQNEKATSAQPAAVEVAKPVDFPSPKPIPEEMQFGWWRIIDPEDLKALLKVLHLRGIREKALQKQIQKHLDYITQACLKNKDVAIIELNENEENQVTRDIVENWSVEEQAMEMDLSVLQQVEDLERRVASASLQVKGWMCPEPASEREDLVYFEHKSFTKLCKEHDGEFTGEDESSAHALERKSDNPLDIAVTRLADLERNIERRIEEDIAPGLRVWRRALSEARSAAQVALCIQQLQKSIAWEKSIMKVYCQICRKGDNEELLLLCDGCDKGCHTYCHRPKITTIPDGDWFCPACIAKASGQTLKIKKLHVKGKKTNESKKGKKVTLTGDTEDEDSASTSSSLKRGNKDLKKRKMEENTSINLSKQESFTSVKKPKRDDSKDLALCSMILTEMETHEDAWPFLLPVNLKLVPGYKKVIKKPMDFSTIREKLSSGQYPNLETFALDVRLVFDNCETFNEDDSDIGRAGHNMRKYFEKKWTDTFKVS
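Complex of BAZ2B and biotin-H3K14Ac (50 nM apiece) forms over 30 min at RT, then faces library compounds up to 110 uM for another 30 min; AlphaScreen beads added, 20 min dark incubation, luminescence read.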
JMJD2A Tudor: JMJD2A Tudor domain (human) inhibition | AlphaScreen JMJD2A-Tudor / H3K4me3 peptide binding | Potency, µM (series often up to 114 µM), actives largely listed as inhibitors | 390,000 compounds, 4.4% hits | AID 504339 | O75164; also: nearly all actives have a fitted effect of over 50% in size
Numbers stand for hits; [ ] = another dose, or the depositor's remark. Hits are enriched below; roughly 12% of the tested compounds scored in any of these assays. Calls follow the shape of the dose curve; as a rule, active = well fitted curve in the direction sought with a large enough effect; inconclusive = small, poorly fitted or top-dose-only effect, or another doubt; inactive = no such curve, though single readings can be large; an effect the other way counts as inactive or inconclusive.

For O=[N+]([O-])c1ccc(CN2CCN(Cc3c[nH]c4ccccc34)CC2)cc1 the results were HP1b chromo inh inconclusive, Sfp inh inconclusive, G9a inh 8.91µM, BAZ2B inh 22.4µM and JMJD2A Tudor 7.94µM.
Screening Cc1nc2ncccn2c1-c1csc(Nc2ccc(S(N)(=O)=O)cc2)n1 returned HP1b chromo inh inactive, Sfp inh inactive, BAZ2B inh inactive and JMJD2A Tudor inactive.
Screening Cc1ccccc1OCC(=O)Nc1nc(-c2ccncc2)cs1 returned HP1b chromo inh inactive, G9a inh inactive[2.33 µM], BAZ2B inh inactive and JMJD2A Tudor inactive.
`Cn1nnc2cc(NC(=O)N3CCN(c4ccccn4)CC3)ccc21` gave HP1b chromo inh inactive, Sfp inh inactive, G9a inh inactive[12.7 µM], BAZ2B inh inconclusive and JMJD2A Tudor inactive.
`CC(C)CC(=O)NC(=S)Nc1ccc(CN2CCOCC2)cc1` gave HP1b chromo inh inactive, Sfp inh inactive, BAZ2B inh inactive and JMJD2A Tudor inactive.
Screening COc1cc([N+](=O)[O-])ccc1N=Nc1c(N)[nH]n(-c2ccccc2)c1=O returned HP1b chromo inh inactive, Sfp inh inactive, G9a inh 50µM, BAZ2B inh inconclusive and JMJD2A Tudor inactive[11.4 µM].
O=C(CN1C(=O)/C(=C\c2ccco2)SC1=S)Nc1ccc(O)cc1C(=O)O was read as HP1b chromo inh inactive, Sfp inh 56µM, G9a inh inactive[0.0925 µM], BAZ2B inh 40µM and JMJD2A Tudor inactive.
Screening Nc1cccc(-c2csc(-n3ncc(C(=O)O)c3C(F)(F)F)n2)c1 returned HP1b chromo inh inactive, Sfp inh inactive, G9a inh inconclusive, BAZ2B inh inactive and JMJD2A Tudor inactive.
For CC(=O)Nc1cccc(/C(C)=N/NS(=O)(=O)c2ccc(C)cc2)c1 the results were HP1b chromo inh inactive, Sfp inh inactive, G9a inh 50µM, BAZ2B inh inactive and JMJD2A Tudor inactive[11.4 µM].
Screening CC[N+](C)(CC)CC(=O)OCC1C(C)C=C(C)CC1C (centres undefined) returned HP1b chromo inh inactive, Sfp inh 89µM, G9a inh inconclusive, BAZ2B inh inactive and JMJD2A Tudor inconclusive.
CCCN1CCC(N2CCN(c3ccc([N+](=O)[O-])cc3)CC2)CC1 was read as HP1b chromo inh inconclusive, Sfp inh inactive, BAZ2B inh 45µM and JMJD2A Tudor 20µM.
Screening NC(=O)c1ccc(NC(=O)CSc2nncn2-c2ccccc2)cc1 returned HP1b chromo inh inactive, Sfp inh inactive, G9a inh 22µM, BAZ2B inh inactive and JMJD2A Tudor inactive.
CC1(C)CC(=O)C(CC2=C(O)CC(C)(C)CC2=O)C(=O)C1 was read as HP1b chromo inh inactive, Sfp inh inconclusive, G9a inh inconclusive, BAZ2B inh inactive and JMJD2A Tudor inactive.
`Cc1ccc2nc(SCC(=O)Nc3ccc(C#N)cc3)[nH]c2c1` gave HP1b chromo inh inactive, G9a inh inactive, BAZ2B inh inactive and JMJD2A Tudor inactive.
For COc1ccc(OC)c(NC(=O)c2ccc(NS(C)(=O)=O)cc2)c1 the results were HP1b chromo inh inactive, Sfp inh inactive, G9a inh inactive, BAZ2B inh inactive and JMJD2A Tudor inactive.
`COc1cc(/C=N/Nc2cccc(C)c2)ccc1OC(=O)c1cccs1` gave HP1b chromo inh inactive, Sfp inh inactive, G9a inh 10µM, BAZ2B inh inactive and JMJD2A Tudor inconclusive.
For N=c1nc(-c2ccccc2)n(-c2ccccc2)s1 the results were HP1b chromo inh inconclusive and JMJD2A Tudor 5.6µM.
`CC(C)(C)OC(=O)NCc1ccc(CNC(=O)c2[nH]cnc2C(=O)N[C@@H](Cc2ccccc2)C(=O)OCc2ccccc2)cc1` gave HP1b chromo inh inactive, Sfp inh inactive, G9a inh inactive, BAZ2B inh inactive and JMJD2A Tudor inactive.
For CCOc1ccc2oc(C(=O)N(C)CC(=O)Nc3ccc(OCC)c(OCC)c3)c(C)c2c1 the results were HP1b chromo inh inactive, G9a inh 56µM, BAZ2B inh inactive and JMJD2A Tudor inactive.
`Cc1ccccc1NC(=S)NC(NC(=O)C(C)(C)C)C(Cl)(Cl)Cl` (centres undefined) gave HP1b chromo inh inactive, Sfp inh inactive, G9a inh inconclusive, BAZ2B inh inactive and JMJD2A Tudor inactive.
`CC(C)CN(C(=O)COC(=O)COc1ccc2c(c1)CCC2)c1c(N)n(Cc2ccccc2)c(=O)[nH]c1=O` gave HP1b chromo inh inactive, G9a inh inactive, BAZ2B inh inactive and JMJD2A Tudor inactive.
